Consider 13 compounds from PubChem BioAssay (NCATS).

SMILES strings stand for the structures. Inconclusive results are not listed. Calls of active or inactive are those of the source. Calls come from the whole dose curve; as a rule, active = well fitted inhibition curve with a large enough effect; inconclusive = small, poorly fitted or top-dose-only effect; inactive = flat fitted curve, though single readings scatter. Peptide text beside a SMILES is read from it.

Common to all, as to experiment: qHTS profiling for inhibitors of Plasmodium falciparum proliferation (AID 504749); note: nearly all actives have a fitted effect of over 60% in size
Holding throughout (details): P. falciparum in erythrocytes, SYBR Green DNA, 72 h; series mostly up to 28.7 µM

One test concerns CP260. An outline of the steps: (§1)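 Quantitative HTS: compounds pinned into medium, infected erythrocytes added (0.3% parasitemia, 2.5% hematocrit), 72 h culture at 37 C under 5% CO2. Saponin/Triton lysis with SYBR Green I, overnight RT, then fluorescence read.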
The test system of a further test is CP262. In a few lines:
as §1

The test system of another test is CP265. In a few lines: as §1
A further test relates to CP266. An outline of the steps: as §1
A further test relates to CP268. In a few lines:
as §1

A further test concerns CP269. An outline of the steps:
as §1

For another test, the system named is CP286. In a few lines: as §1
Another test concerns CP291. In a few lines: as §1
The next test deals with CP297. An outline of the steps:
as §1

Another test relates to CP305. An outline of the steps:
as §1

The subject of another test is CP315. In a few lines:
as §1

In another test the test system is CP325. In a few lines:
as §1

The test system of the next test is CP329. In a few lines:
as §1

For a further test, the system named is CP335. In a few lines:
as §1

The next test relates to DFO2036. In a few lines:
as §1

Another test relates to DIV14. In a few lines: as §1
Another test deals with DIV17. An outline of the steps:
as §1

For a further test, the system named is DIV30. In a few lines: as §1
In another test the test system is Dd2. An outline of the steps: as §1
For a further test, the system named is ECU. An outline of the steps:
as §1
Potency is the fitted concentration of half-maximal effect.

As for `Cc1cc2c(s1)Nc1ccccc1N=C2N1CCN(C)CC1`, the Potency entry in the test on CP260, with CP262, with CP265, with CP266, in the test on CP268 and in the test on CP269 was “inactive” each time. Moreover, the Potency entry with CP286, in the test on CP291, in the test with CP297, in the test with CP305, with CP315 and in the test with CP325 was “inactive” each time. Besides, the Potency entry in the test with CP329, with CP335, with DFO2036, in the test with DIV14, in the test with DIV17 and with DIV30 was “inactive” throughout. Besides, the Potency entry in the test on Dd2 and with ECU was “inactive” each time.
As for `CC(S)C(=O)NCC(=O)O` (stereo not given), the Potency result with CP260, in the test on CP262, in the test on CP265, with CP266, in the test on CP268 and with CP269 was “inactive” in each case. The Potency result in the test on CP286, in the test with CP291, in the test on CP297, in the test with CP305, in the test with CP315 and in the test with CP325 was “inactive” in each case. The Potency result in the test with CP329, in the test on CP335, with DFO2036, in the test with DIV14, with DIV17 and with DIV30 was “inactive” each time. The Potency entry in the test on Dd2 and in the test with ECU was “inactive” in each case.
For `CN(C)CCc1c[nH]c2ccc(Cn3cncn3)cc12`, the Potency entry with CP260, in the test with CP262, in the test on CP265, in the test on CP266, in the test with CP268 and with CP269 was “inactive” throughout. For the same compound, the Potency entry with CP286, with CP291, in the test on CP297, in the test on CP305, in the test on CP315 and in the test with CP325 was “inactive” throughout. Also, the Potency result in the test on CP329, in the test on CP335, in the test on DFO2036, in the test with DIV14, with DIV17 and with DIV30 was “inactive” throughout. The Potency result in the test with Dd2 and in the test with ECU was “inactive” in each case.
For the compound `Nc1ccc(S(N)(=O)=O)cc1`, the Potency result in the test with CP260, with CP262, in the test on CP265, with CP266, in the test with CP268 and in the test with CP269 was “inactive” throughout. Further, the Potency result in the test on CP286, in the test with CP291, with CP297, with CP305, with CP315 and with CP325 was “inactive” each time. The Potency entry with CP329, in the test with CP335, in the test on DFO2036, with DIV14, in the test on DIV17 and with DIV30 was “inactive” in each case. Moreover, the Potency entry in the test with Dd2 and in the test on ECU was “inactive” in each case.
Turning to `COc1cc2c(cc1OC)C1CC(=O)C(CC(C)C)CN1CC2` (stereo not given), the Potency entry in the test with CP260, with CP262, in the test on CP265, in the test with CP266, in the test with CP268 and in the test with CP269 was “inactive” in each case. Besides, the Potency entry in the test on CP286, in the test on CP291, in the test with CP297, in the test on CP305, in the test on CP315 and in the test with CP325 was “inactive” each time. Moreover, the Potency result with CP329, with CP335, in the test with DFO2036, in the test with DIV14, in the test with DIV17 and with DIV30 was “inactive” throughout. Further, the Potency entry in the test with Dd2 and in the test on ECU was “inactive” each time.
In the case of `C[C@]12CCC(=O)C=C1CC[C@@H]1[C@H]2[C@@H](O)C[C@@]2(C)[C@H]1CC[C@]2(O)C(=O)CO`, the Potency result in the test with CP260, with CP262, in the test on CP265, in the test on CP266, in the test on CP268 and in the test with CP269 was “inactive” each time. The Potency entry in the test with CP286, with CP291, with CP297, with CP305, with CP315 and with CP325 was “inactive” throughout. For the same compound, the Potency result in the test with CP329, with CP335, in the test with DFO2036, in the test on DIV14, in the test with DIV17 and in the test on DIV30 was “inactive” throughout. Besides, the Potency entry with Dd2 and with ECU was “inactive” each time.
Take `COC(=O)C1=C(C)NC(C)=C(C(=O)OCCCN2CCC(c3ccccc3)(c3ccccc3)CC2)C1c1cccc([N+](=O)[O-])c1` (stereo not given): the Potency was 2.82 µM (active) with CP260; 6.01 µM (active) with CP262; 7.94 µM (active) in the test with CP265; 9.53 µM (active) with CP266; 9.53 µM (active) in the test with CP268; 4.78 µM (active) with CP269. Besides, the Potency in the test on CP286 is 2.82 µM (active); in the test on CP291, 6.75 µM (active); with CP297, 4.78 µM (active); with CP305, 7.57 µM (active); in the test on CP315, 9.53 µM (active); in the test on CP325, 6.01 µM (active). Further, the Potency was 8.49 µM (active) with CP329; 4.26 µM (active) in the test with CP335; 7.94 µM (active) with DFO2036; 3.38 µM (active) in the test with DIV14; 4.26 µM (active) in the test on DIV17; 4.78 µM (active) in the test with DIV30. Besides, the values for the Potency in the test with Dd2 and in the test with ECU were 3.55 µM (active) and 4.47 µM (active), respectively.
Turning to `N[C@@H](Cc1cc(I)c(Oc2cc(I)c(O)c(I)c2)c(I)c1)C(=O)O`, the Potency result in the test on CP260, in the test with CP262, in the test on CP265, in the test with CP266, with CP268 and with CP269 was “inactive” in each case. Also, the Potency result in the test with CP286, in the test on CP291, with CP297, with CP305, in the test on CP315 and with CP325 was “inactive” each time. Further, the Potency entry in the test on CP329, in the test on CP335, in the test with DFO2036, with DIV14, in the test with DIV17 and in the test on DIV30 was “inactive” throughout. For the same compound, the Potency result in the test on Dd2 and with ECU was “inactive” throughout.
In the case of `COC(=O)[C@H](Cc1ccccc1)NC(=O)[C@@H](N)CC(=O)O` (H-Asp-Phe-OMe), the Potency result with CP260, in the test with CP262, in the test on CP265, in the test on CP266, with CP268 and in the test with CP269 was “inactive” each time. Besides, the Potency result in the test on CP286, with CP291, in the test with CP297, with CP305, with CP315 and in the test on CP325 was “inactive” in each case. The Potency result in the test with CP329, in the test with CP335, in the test with DFO2036, with DIV14, with DIV17 and in the test with DIV30 was “inactive” in each case. Further, the Potency result in the test on Dd2 and in the test on ECU was “inactive” in each case.
With `CN1C(C(=O)Nc2ccccn2)=C(O)c2sccc2S1(=O)=O`, the Potency result in the test with CP260, in the test on CP262, in the test with CP265, in the test on CP266, with CP268 and in the test with CP269 was “inactive” in each case. The Potency result in the test on CP286, with CP291, in the test on CP297, in the test on CP305, in the test on CP315 and with CP325 was “inactive” throughout. The Potency result with CP329, in the test on CP335, with DFO2036, in the test with DIV14, in the test with DIV17 and with DIV30 was “inactive” each time. Moreover, the Potency result with Dd2 and with ECU was “inactive” throughout.
Turning to `O=C(O)c1cccnc1Nc1cccc(C(F)(F)F)c1`, the Potency entry in the test with CP260, in the test with CP262, in the test on CP265, in the test with CP266, in the test with CP268 and in the test on CP269 was “inactive” throughout. The Potency entry in the test on CP286, with CP291, in the test with CP297, in the test on CP305, with CP315 and in the test on CP325 was “inactive” each time. The Potency result in the test with CP329, in the test on CP335, in the test with DFO2036, in the test with DIV14, in the test on DIV17 and in the test on DIV30 was “inactive” each time. Besides, the Potency entry in the test on Dd2 and in the test on ECU was “inactive” each time.
Take `O=P(O)(O)C(O)(Cn1ccnc1)P(=O)(O)O`: the Potency entry in the test with CP260, in the test with CP262, in the test with CP265, with CP266, with CP268 and with CP269 was “inactive” in each case. Besides, the Potency entry with CP286, with CP291, in the test with CP297, in the test with CP305, in the test on CP315 and with CP325 was “inactive” throughout. Further, the Potency result in the test with CP329, in the test on CP335, with DFO2036, in the test with DIV14, in the test on DIV17 and with DIV30 was “inactive” in each case. Further, the Potency result with Dd2 and in the test on ECU was “inactive” in each case.
In the case of `O=C(NC(Cc1cc(=O)[nH]c2ccccc12)C(=O)O)c1ccc(Cl)cc1` (stereo not given), the Potency result in the test with CP260, with CP262, with CP265, in the test with CP266, in the test with CP268 and with CP269 was “inactive” in each case. Moreover, the Potency entry in the test with CP286, in the test on CP291, in the test with CP297, in the test with CP305, in the test with CP315 and in the test on CP325 was “inactive” in each case. The Potency result in the test with CP329, in the test on CP335, in the test on DFO2036, in the test on DIV14, with DIV17 and in the test with DIV30 was “inactive” each time. Further, the Potency entry in the test on Dd2 and with ECU was “inactive” each time.
